{"source": "the supplement of paper PMC12632987", "binders": {"B1": {"name": "GBRAP_74_6512 (protein)", "chain": "MEELLAKLKEAAEAKDVDKLVALALEIAETGDKETIEKAAEIVVAFVEANLDTLTPEELEKLSDALATLADKLMELGGDSEVVNRVAETAVALEKKLLAL"}, "B2": {"name": "GBRAP_52_5860 (protein)", "chain": "MVEEALEKLRKAVEAMKAGKEEEAEKILKEIVENFDEETILAAAEAFAKEMATATPEEAEAAFRTAEMLGKILEEAGFDEEVVTLIEDTIGAAVARVEAA"}, "B3": {"name": "GBRAP_139_3742 (protein)", "chain": "SEMEKKVEEAAKKVAELKDDPEAVADYLTETIASVDEETAEKIARAAVEVLADLPVEERLALDDLILDKLEEAGVDEDKITIVEAELNGGLARHAYAEEL"}, "B4": {"name": "GBRAP_139_3708 (protein)", "chain": "SALEEKVAEAKELTKETLENPEESIKKIVELLLSVSEEDLEVVVKAIAETLSEFPLDTAEELADKLLEEVKKRSKDEDKVNIVEAVLNGALARKAYEEEL"}, "B5": {"name": "GBRAP_80_6860 (protein)", "chain": "DEARLAAARARLKALLPEAAALIDEVVAIAKELGVPNADIADLLDALAELAEVDPELAKELLEELLEDLREEKEAGDAENALATVRGYAGEALMEAEELE"}, "B6": {"name": "GBRAP_95_7064 (protein)", "chain": "EEDLEIAEDLIDTAEDLVEIGLYEQAARAAKAAVEELKEIGYTGELALRAAEVLVKVAEATGNEEAAELAKEVLEEIRKAGGDEKKIEELEKRLEKALKK"}, "B7": {"name": "GBRAP_52_6171 (protein)", "chain": "SAEKARKMAEELLEAIKAGDEEKVKKILEEIAKNYTDEEIAAMLREVAKRVPSLSPEDQERVVEAALELEDIAVKAGHDENVLQIEVARVAAAAYDALQA"}, "B8": {"name": "GBRAP_53_6396 (protein)", "chain": "AEKEIKEGLKELEALIKRVKADPTLDPKEVAKEASALFKALVAAGAPEEELVKLAKELAEAVKAKGLGVEVSTALAKAAAEAGAEEVQYVFTEAAVEDLE"}, "B9": {"name": "GBRAP_160_4238 (protein)", "chain": "SEEIEKLREEITDEAELLLDVLLESPKSQWPAYARAFAGDIVQIVEENENVSDETEEKVAELADEMVAELVAARDASPEELAALLERFVERIVKTVEEGV"}, "B10": {"name": "GBRAP_128_3427 (protein)", "chain": "STAAKVAEVEALLEAMLTADAAEAAALARRIAALMLASDLETVEAMVEVILSMLPKFTAEQLEILADALREARPEFTPEKQLLVSEVEVAALNEAEEKEE"}, "B11": {"name": "GBRAP_160_4711 (protein)", "chain": "MEVKEKLKKYVEEEFEEAKELIKGESIEQRAIIVEGTIGEIIMELFEEEEASDELIDEVDKIGDELVETILANPDLTEEEIEELIEKAEEEIKKAIDKYV"}, "B12": {"name": "GBRAP_39_5693 (protein)", "chain": "EEDEENEDHVSYLQALAAKRLYETGISLEEATKEAKKILEEEAKRNPELKELLEELIKLAEEKGDEAKEVLIGVAVLIEEGEPKEEIKEHIEKAIKYFKK"}, "B13": {"name": "GBRAP_95_7034 (protein)", "chain": "EDDKLALESALEVAVAAAELGDEEAAARALKEALELLKKAGKVKLDPELLKETIEVIREVGVKKLPKEEVLELLELLKESAETEEVKKLAEEAIEEVKKR"}, "B14": {"name": "GBRAP_74_6536 (protein)", "chain": "SEEKEKVIKEINEAETIEEAIEITEKVLETDDKELARAAVQELLLKAAERKDELTLEEAERLVEVIVRAFEKNGIVVETREEAEALNTVLTKALELEEKA"}, "B15": {"name": "GBRAP_166_4984 (protein)", "chain": "MEEELVEELKKYLEELAEKMKEAGPEERQELVAEAAERLAEAREKGLSREKLGELVEYLLRLAREVGIPISAVEGALSILADLDEEEIDILDEAARRVAA"}, "B16": {"name": "GBRAP_128_3314 (protein)", "chain": "MDEERLEEAREIVERMKEADLEELAELTRRLAELLGTLTPEERDIVAEIFREGLKELSAEKLDVVADVLREVRPSLDPETANVVADLEVEALNEAVEKEE"}, "B17": {"name": "GBRAP_74_6519 (protein)", "chain": "EEELLAALEAAAAAGDAATAVALARRIVAEGSLEAVERAARIMVAFVERHADALSPEELEAVADALAELADELMLRGGDSEVVLAVARAAVALEERRRAL"}, "B18": {"name": "GBRAP_128_3579 (protein)", "chain": "SVEEVRAEVRALLEAMKTADAAEQKAIATEIATRFTTLTPEERRAAAETIEELLPELSAEQLDILADALRAARPTADPEAANLLADVEVAALNEALEKEE"}, "B19": {"name": "GBRAP_160_4226 (protein)", "chain": "METVEKIVKVFRDTFLEALELIEGESAEERAVILDVAVGEVILEVSEIEEATDEMEEVVDKKAEALAAALLAAADASAAERRALVDKAAAELRKELEKIE"}, "B20": {"name": "GBRAP_184_5358 (protein)", "chain": "EVRHLSVTVETKEEAVEKLAEAREEIRASGLPTVLVVELKNADLETVETVMELLAELREEGLIERGIVVVDDDRSEEEIDKMVELADRYGVDLVVAIPEE"}, "B21": {"name": "GBRAP_159_3958 (protein)", "chain": "MEELEKRVKEAKEKAKDNPEVVKLIEEVYDLIKEGEDAETIADFTVGSIVTLDVTPEEARLVLSVLPEETRRLAAEDLAYLAEELGREDLAAAARAILEE"}, "B22": {"name": "GBRAP_128_3325 (protein)", "chain": "MNEERIKEAEEIIKEIVKADVEEAKKLTEELLKLMETMTDEERDIVVEIMEKELEKLDAEKLDAIADTIRELQPTLDPLTARYAAEIEVEALNLAEEKEE"}, "B23": {"name": "GBRAP_160_4149 (protein)", "chain": "SEELKKLIKEIKEITEEAIKLMEGETPEEAKVIAKVALGEIVMLVESNEEVSEETEEKVGEIADEAEEYLDENPDLTVEEIKELLKKAGEEVIKIIEEEL"}, "B24": {"name": "GBRAP_160_4147 (protein)", "chain": "SAELKALIEEIREITEEAIKLMEGETPEEAKVIARVALGEIVMLVFSNEAVSEETEEEVGEVADEAEAHLRANPDLTVEEIKAILREAGEEVIEIIEKEV"}, "B25": {"name": "GBRAP_52_5941 (protein)", "chain": "SSSRLKEIAEELIKLALAGDEEGLRKKAREIAKTYSDEEILAIAKEIAKMAKEAPKEDLDAYFRLMEILTEELEKEGRSEELISEIEGLMAKAMYENELK"}, "B26": {"name": "GBRAP_160_4588 (protein)", "chain": "MESLEKMKEIVREELEEAKEMIVGETAEQRATIVLGAGGEIVMELSENPEASDELEDEVLKIADEAADTILANPNITEEEFNALLDEMEKKMIEAIEKHL"}, "B27": {"name": "GBRAP_11_2927 (protein)", "chain": "KKEKIKEIAELAEELAEAADRLIAEGTDNEELRKKLEELLEKLVELVKEYGDEADKKDAEHMRELWEKAKADPANAVQYLTELRNEARVLSGIYLLEYDE"}, "B28": {"name": "GBRAP_139_3733 (protein)", "chain": "SADDAAVAEVVALTKRSVETGGALVAEIADALNALDEDTADRAAEAMAEVLETQPFDVAEALFDALIDTLLTEHKNEDLATIVEAAANRALARIAVREEA"}, "B29": {"name": "GBRAP_52_6365 (protein)", "chain": "MLEEAVELLRKAVEATLAGKEEEAEEILKEIVENFSDETIVKAVERLAEEVATKTLEEAEAFLDTAIRLADIMLEAGRDEAKADEIEAIAAKAYSAVLAK"}}, "note": "Over roughly 4,500 sequences, “median log2 fold change of GCK-ALFA target abundance (FLAG IP / Myc IP barcode read proportion)” has its median near 0.078; the lowest 2% begin near -0.6. This excerpt belongs to a sample that is enriched for the lowest values."}
{"molecular_target": "GABARAP, O95166", "sequence (O95166 whole entry, the tested form may be a part)": "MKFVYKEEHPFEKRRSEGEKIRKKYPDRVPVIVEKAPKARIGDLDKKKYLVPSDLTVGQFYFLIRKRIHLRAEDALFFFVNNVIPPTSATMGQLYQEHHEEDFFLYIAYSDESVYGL", "test": "median log2 fold change of GCK-ALFA target abundance (FLAG IP / Myc IP barcode read proportion) (log2 ratio); each designed protein is fused to an ALFA-tag nanobody in HEK293 cells to bring the named protein to FLAG-tagged glucokinase (GCK); Myc marks an untargeted standard; higher = target protein stabilised (more abundant)", "settings": "target protein: 3xFLAG-MCP-GCK-ALFA reporter; HEK293 landing pad (RPLP)", "description": "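LABEL-seq trans screen in HEK293 landing-pad cells. Each de novo designed 100-aa effector handle, binding the indicated effector (E3 ligase, DUB or autophagy protein), is fused to a constant NbALFA target handle and induced with 2 ug/mL doxycycline. A FLAG-MCP-GCK-ALFA target and a Myc-MCP standard reporter were transfected, and after 48 h circRNA barcodes were recovered by anti-FLAG and anti-Myc IP and sequenced. The value is the median across barcodes (at least 3 per design) of log2(FLAG/Myc read-proportion ratio), with the two transfection replicates pooled. Negative values mean degradation and positive values mean stabilisation of the target.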"}
{"binder": "B1", "median log2 fold change": 0.23}
{"binder": "B2", "median log2 fold change": 0.165}
{"binder": "B3", "median log2 fold change": 0.187}
{"binder": "B4", "median log2 fold change": 0.163}
{"binder": "B5", "median log2 fold change": -0.593}
{"binder": "B6", "median log2 fold change": 0.373}
{"binder": "B7", "median log2 fold change": -0.631}
{"binder": "B8", "median log2 fold change": 0.274}
{"binder": "B9", "median log2 fold change": -0.458}
{"binder": "B10", "median log2 fold change": 0.18}
{"binder": "B11", "median log2 fold change": -0.152}
{"binder": "B12", "median log2 fold change": 0.24}
{"binder": "B13", "median log2 fold change": 0.352}
{"binder": "B14", "median log2 fold change": -0.769}
{"binder": "B15", "median log2 fold change": 0.23}
{"binder": "B16", "median log2 fold change": 0.162}
{"binder": "B17", "median log2 fold change": -0.0734}
{"binder": "B18", "median log2 fold change": 0.177}
{"binder": "B19", "median log2 fold change": -0.651}
{"binder": "B20", "median log2 fold change": -0.0422}
{"binder": "B21", "median log2 fold change": 0.0598}
{"binder": "B22", "median log2 fold change": 0.156}
{"binder": "B23", "median log2 fold change": -0.271}
{"binder": "B24", "median log2 fold change": -0.617}
{"binder": "B25", "median log2 fold change": 0.165}
{"binder": "B26", "median log2 fold change": -0.211}
{"binder": "B27", "median log2 fold change": 0.134}
{"binder": "B28", "median log2 fold change": 0.133}
{"binder": "B29", "median log2 fold change": -0.000301}
